By AC50 is commonly meant the concentration giving half of the maximal activity seen.

Experimental findings from PubChem BioAssay (EPA / NIEHS) are described below.

Results filed as inconclusive are left out. Activity calls are given as the source filed them. The calls were made as follows, unless noted: active = hit-call score of the fitted dose curve at least 0.9, where 1 is the maximum; inconclusive = response in the unintended direction; inactive = score below 0.9.

Experiment [1] concerns the target Nucleoli Translocation, AR (gene 367) (UniProt P10275). Nature of the experiment: UPITT_HCI_U2OS_AR_TIF2_Nucleoli_Antagonist: University of Pittsburgh U2OS Androgen Receptor-Transcriptional Intermediary Factor 2 (AR-TIF2) Antagonism High Content Imaging Assay for Nucleoli Translocation (AID 2283997). The essentials: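 U2OS cells expressing RFP-tagged human AR and GFP-tagged TIF2 were imaged by high-content fluorescence microscopy for red AR signal in the nucleolar region. Compounds were screened at 20 uM final (0.2% DMSO), with activity fitted relative to DHT as baseline.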

Experiment [2] deals with Ratio of Nucleoli Translocation and Cytoplasm, AR (gene 367) (UniProt P10275). Description: UPITT_HCI_U2OS_AR_TIF2_Nucleoli_Cytoplasm_Ratio_Agonist: University of Pittsburgh U2OS Androgen Receptor-Transcriptional Intermediary Factor 2 (AR-TIF2) Agonism High Content Imaging Assay for Ratio of Nucleoli Translocation and Cytoplasm (AID 2284000).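 Also: hits raise the red nucleolar to cytoplasm ratio above vehicle.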 The essentials: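 U2OS cells expressing RFP-tagged human AR and GFP-tagged TIF2 were imaged by high-content fluorescence microscopy. The endpoint is the ratio of nucleolar to cytoplasmic red fluorescence, fitted for gain of signal relative to DMSO. Concentration-response spanned 0.195 to 50 uM final (0.5% DMSO).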

For the next experiment, the system named is DIO1 (gene 1733). Nature of the experiment: CCTE_GLTED_hDIO1: CCTE's human Deiodinase 1 (DIO1) Inhibition Assay, Great Lakes Toxicology and Ecology Division (GLTED) Lab (AID 2283987).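 Also: isolated human DIO1 enzyme in a cell-free setup rather than cells; enzyme activity read as free iodide liberated from substrate via Sandell-Kolthoff colorimetry.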 The essentials: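 Steps: human DIO1 enzyme plus test chemical, 3 h incubation; free iodide then quantified in a second Sandell-Kolthoff step by absorbance. DMSO served as negative control and baseline.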

The target of another experiment is THRA (gene 7067) (UniProt P10827). Description: TOX21_TRA_COA_Agonist_Followup_ratio: Tox21 Thyroid Hormone Receptor alpha Agonism through Coactivator Recruitment Follow-Up Assay, Ratio (AID 2283948; active = hit-call score of the fitted dose curve at least 0.9, where 1 is the maximum; inactive = score below 0.9). The essentials:
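GST-TRa LBD 2.5 nM + 0.10% BSA + cpd; add fluorescein-SRC-2 200 nM, Tb-anti-GST 2 nM. TR-FRET ex 340, em 520/495 ratio. Norm: DMSO 0%, T3 100%; gain-of-signal fit.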

The nature of experiment [3]: TOX21_TRB_BLA_Agonist_Followup_viability: Viability Assessment in the Tox21 Thyroid Hormone Receptor beta Agonism Beta-lactamase (BLA) Follow-Up Assay (AID 2283956). The essentials: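 TRb-bla HEK293T cells (GAL4-DBD/human TRb LBD) in 2% charcoal-stripped FBS medium were exposed 18 h at 37C to 11 concentrations in triplicate. CellTiter-Glo ATP luminescence was read after 30 min at room temperature, with bidirectional fitting against DMSO.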

A further experiment has as its target THRB (gene 7068) (UniProt P10828). Nature of the experiment: TOX21_TRB_COA_Agonist_Followup_ratio: Tox21 Thyroid Hormone Receptor beta Agonism through Coactivator Recruitment Follow-Up Assay, Ratio (AID 2283963; active = hit-call score of the fitted dose curve at least 0.9, where 1 is the maximum; inactive = score below 0.9). Summed up:
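Agonism is measured as coactivator recruitment in a purified-protein TR-FRET format, using GST-TRβ LBD at 5.0 nM, fluorescein-SRC-2 peptide at 200 nM and Tb-labeled anti-GST antibody at 2 nM. Values are 520:495 nm ratios relative to DMSO (0%) and T3 (100%).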

Experiment [4] has as its target Retinoic acid receptor RXR-alpha (Homo sapiens) (UniProt P19793). Nature of the experiment: TOX21_TR_RXR_BLA_Agonist_Followup_ratio: Tox21 Thyroid Hormone Receptor beta Retinoid X Receptor alpha (RXRa) Agonism Beta-lactamase (BLA) Follow-Up Assay, Ratio (AID 2283968). Summed up: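 HEK293T RXRa-bla, qHTS; cpd 11-pt conc. in triplicate, 16 h 37C/5% CO2; CCF4-AM 2 h RT; ratio 460:530 nm; agonist direction vs DMSO; 9-cis retinoic acid as positive control.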

A short description of experiment [5]: TOX21_TR_RXR_BLA_Agonist_Followup_viability: Viability Assessment in the Tox21 Thyroid Hormone Receptor beta Retinoid X Receptor alpha (RXRa) Agonism Beta-lactamase (BLA) Follow-Up Assay (AID 2283970). The essentials: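 Cells: HEK293T RXRa-UAS-bla, 2,500/well; medium phenol red-free DMEM + 2% charcoal-stripped FBS; 16h, 37C/5% CO2; qHTS concentration series. Read: CellTiter-Glo luminescence (ATP); bidirectional fit, DMSO = baseline.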

A short description of experiment [6]: CCTE_Simmons_MITO_basal_resp_rate: CCTE's HepG2 Seahorse XF Respirometric Screening Assay at Basal Respiratory State, Simmons Lab (AID 2284001; active = hit-call score of the fitted dose curve at least 0.9, where 1 is the maximum; inactive = score below 0.9). The following applies: actives raise or lower the signal. The essentials:
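HepG2 cells were given test chemicals at 7 concentrations, 125 nM to 100 uM final, and oxygen consumption rate was read every 6 min (3 min mix, 3 min measure) over 72 min. Basal-phase OCR was fitted bidirectionally against DMSO.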

The nature of experiment [7]: CCTE_Simmons_MITO_max_resp_rate: CCTE's HepG2 Seahorse XF Respirometric Screening Assay at Maximal Respiratory State [uncoupled], Simmons Lab (AID 2284002; active = hit-call score of the fitted dose curve at least 0.9, where 1 is the maximum; inactive = score below 0.9). The following applies: actives raise or lower the signal. The essentials:
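HepG2, Seahorse XF96, maximal OCR post-FCCP. Cpd 125 nM–100 uM final (7 conc), n=3 biological. Kinetic reads every 6 min (3 min mix/3 min measure) over 72 min; fit bidirectional vs DMSO.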

The nature of experiment [8]: CCTE_Simmons_MITO_inhib_resp_rate: CCTE's HepG2 Seahorse XF Respirometric Screening Assay at Inhibited Respiratory State [full ETC block], Simmons Lab (AID 2284006; active = hit-call score of the fitted dose curve at least 0.9, where 1 is the maximum; inactive = score below 0.9). The following applies: actives raise or lower the signal. Summed up:
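Compound injected onto HepG2 cells (125 nM–100 uM final, 7 points); FCCP then rotenone/antimycin A added. Oxygen consumption read every 6 min (3 min mix, 3 min measure) for 72 min. Inhibited-state OCR fitted against DMSO.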

A short description of experiment [9]: TOX21_PR_LUC_Followup_Agonist_viability: Viability Assessment in the Tox21 HEK293 Progesterone Receptor (PR) Agonism Luciferase Follow-Up Assay (AID 2283941).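 Also: loss of signal means cytotoxicity so actives lower viability.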 The essentials: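 Cells were kept 5 days in charcoal-stripped serum medium before plating HEK293-PR-A-luc at 3,000 cells/well. After 5 h they received DMSO-dissolved compound and incubated 16 h at 37C. Viability was taken from CellTiter-Glo ATP luminescence.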

Sequence of Nucleoli Translocation, AR (gene 367) (P10275 whole entry, looked up): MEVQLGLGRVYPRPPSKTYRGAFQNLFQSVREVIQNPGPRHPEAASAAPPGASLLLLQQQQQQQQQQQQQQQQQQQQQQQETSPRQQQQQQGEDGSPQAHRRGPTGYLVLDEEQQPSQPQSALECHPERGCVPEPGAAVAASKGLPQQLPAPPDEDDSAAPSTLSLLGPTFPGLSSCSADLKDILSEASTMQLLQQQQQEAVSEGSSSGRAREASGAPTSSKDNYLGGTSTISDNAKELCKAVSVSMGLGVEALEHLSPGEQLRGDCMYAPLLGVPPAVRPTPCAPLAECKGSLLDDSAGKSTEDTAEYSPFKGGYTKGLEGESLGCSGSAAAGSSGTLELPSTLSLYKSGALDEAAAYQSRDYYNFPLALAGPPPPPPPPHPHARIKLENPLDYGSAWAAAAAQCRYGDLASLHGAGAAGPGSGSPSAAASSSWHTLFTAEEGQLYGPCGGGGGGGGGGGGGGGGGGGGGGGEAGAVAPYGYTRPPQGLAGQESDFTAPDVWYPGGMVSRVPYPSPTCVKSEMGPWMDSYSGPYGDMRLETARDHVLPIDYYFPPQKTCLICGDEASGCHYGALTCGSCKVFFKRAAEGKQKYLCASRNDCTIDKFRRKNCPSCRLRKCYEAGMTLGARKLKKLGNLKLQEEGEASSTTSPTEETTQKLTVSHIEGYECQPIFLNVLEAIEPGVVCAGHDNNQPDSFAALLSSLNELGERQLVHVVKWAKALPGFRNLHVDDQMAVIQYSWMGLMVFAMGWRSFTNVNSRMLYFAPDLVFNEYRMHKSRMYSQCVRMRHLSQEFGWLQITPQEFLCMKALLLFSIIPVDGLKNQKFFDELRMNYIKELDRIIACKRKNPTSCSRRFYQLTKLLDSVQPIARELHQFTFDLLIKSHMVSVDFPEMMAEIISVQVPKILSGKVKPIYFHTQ
Sequence of Ratio of Nucleoli Translocation and Cytoplasm, AR (gene 367) (P10275 whole entry, looked up): as above
Sequence of THRA (gene 7067) (P10827 whole entry, looked up, the tested form may be a part): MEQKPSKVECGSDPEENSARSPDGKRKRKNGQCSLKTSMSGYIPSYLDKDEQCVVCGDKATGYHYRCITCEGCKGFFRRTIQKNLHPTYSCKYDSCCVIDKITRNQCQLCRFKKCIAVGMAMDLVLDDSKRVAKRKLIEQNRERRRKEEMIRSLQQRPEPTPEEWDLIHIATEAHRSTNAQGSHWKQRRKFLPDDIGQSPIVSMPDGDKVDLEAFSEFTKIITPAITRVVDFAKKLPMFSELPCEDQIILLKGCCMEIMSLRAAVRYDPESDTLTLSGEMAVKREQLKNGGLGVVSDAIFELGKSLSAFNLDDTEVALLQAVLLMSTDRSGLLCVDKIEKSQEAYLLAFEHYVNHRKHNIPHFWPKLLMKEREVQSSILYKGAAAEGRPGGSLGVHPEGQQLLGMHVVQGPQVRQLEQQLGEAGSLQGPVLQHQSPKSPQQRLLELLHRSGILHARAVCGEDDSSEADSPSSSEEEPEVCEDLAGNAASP
Sequence of THRB (gene 7068) (P10828 whole entry, looked up, the tested form may be a part): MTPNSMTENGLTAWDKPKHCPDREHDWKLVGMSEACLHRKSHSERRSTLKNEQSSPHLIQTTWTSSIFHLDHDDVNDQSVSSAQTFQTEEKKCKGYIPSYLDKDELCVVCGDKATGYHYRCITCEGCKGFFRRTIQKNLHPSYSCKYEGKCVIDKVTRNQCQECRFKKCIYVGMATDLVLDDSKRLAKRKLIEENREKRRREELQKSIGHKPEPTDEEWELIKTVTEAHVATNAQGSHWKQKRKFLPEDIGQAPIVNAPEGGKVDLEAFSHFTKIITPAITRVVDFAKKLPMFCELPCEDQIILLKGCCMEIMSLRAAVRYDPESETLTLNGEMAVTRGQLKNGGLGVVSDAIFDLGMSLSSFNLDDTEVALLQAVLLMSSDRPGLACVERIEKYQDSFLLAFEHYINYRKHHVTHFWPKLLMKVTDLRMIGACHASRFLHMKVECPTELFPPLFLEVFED
Sequence of Retinoic acid receptor RXR-alpha (Homo sapiens) (P19793 whole entry, looked up): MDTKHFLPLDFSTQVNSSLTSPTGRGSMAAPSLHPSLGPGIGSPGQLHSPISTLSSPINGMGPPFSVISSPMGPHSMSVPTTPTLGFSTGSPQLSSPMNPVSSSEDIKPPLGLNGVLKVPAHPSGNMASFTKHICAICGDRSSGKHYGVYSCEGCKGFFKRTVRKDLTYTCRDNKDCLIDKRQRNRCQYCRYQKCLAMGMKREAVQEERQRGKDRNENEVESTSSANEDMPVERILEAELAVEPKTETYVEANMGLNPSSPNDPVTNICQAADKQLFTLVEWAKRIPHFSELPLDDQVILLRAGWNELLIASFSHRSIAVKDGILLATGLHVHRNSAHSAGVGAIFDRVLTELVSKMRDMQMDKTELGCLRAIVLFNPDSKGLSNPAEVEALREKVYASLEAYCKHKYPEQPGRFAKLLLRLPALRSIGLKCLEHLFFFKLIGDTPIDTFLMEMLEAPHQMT

Regarding `ClC1=C(Cl)C2(Cl)C3C(Cl)C(Cl)CC3C1(Cl)C2(Cl)Cl` (stereo not drawn), the AC50 in [1] is 11.5 µM (active). Further, in [2], the result was inactive.
As to `CC(C)(C)N(NC(=O)c1ccc(Cl)cc1)C(=O)c1ccccc1`, in experiment [1], the compound was called inactive.
Consider `COC(=O)C(F)(F)C(F)(F)OC(F)(C(F)(F)F)C(F)(F)OC(F)=C(F)F` (stereo not drawn), for which the concentration at half-maximal activity (AC50) in the experiment on DIO1 (gene 1733) was 0.494 µM (active).
`O=P(OCC(Br)CBr)(OCC(Br)CBr)OCC(Br)CBr` (stereo not drawn): the call in experiment [1] and in experiment [2] was inactive.
`CCCCN(CC)C(=O)SCCC`: the outcome in [1] and in experiment [2] was inactive.
For `C=CC(=O)OCC(F)(F)C(F)F`, in the experiment with DIO1 (gene 1733), the AC50 was 19.8 µM (active).
For the compound `Clc1ccc(Oc2ccccc2)cc1`, in experiment [1], the result was inactive.
As for `CC(Cc1ccc(OCC(=O)O)cc1)NCC(O)c1csc(C(F)(F)F)n1` (stereo not drawn), the outcome (with THRA (gene 7067); in [3]; with THRB (gene 7068); in [4]; in experiment [5]) was inactive.
Take `CCC(C)(C)c1ccc(O)cc1`: the values for the AC50 in experiment [6] and in experiment [7] were 49.9 µM (active) and 42.5 µM (active), respectively. In addition, the outcome in [8] was inactive.
As for `Cc1ccc(N)cc1N`, the compound was called inactive in experiment [6], in experiment [7] and in experiment [8].
`CCNc1nc(Cl)nc(NC(C)(C)C)n1`: the call in experiment [1] and in experiment [2] was inactive.
For the compound `[N-]=[N+]=[N-]`, the result in [1], in [2], in [6] and in experiment [8] was inactive. In addition, the AC50 in experiment [7] was 50 µM (active).
`CCCCCCCc1ccc(O)cc1`: the AC50 in the experiment on DIO1 (gene 1733) is 77 µM (active); in experiment [1], 60.7 µM (active); in [2] it was 28.9 µM (active); in experiment [6], 40.4 µM (active); in [7], 27.6 µM (active). Besides, in experiment [8], the result was inactive.
For the compound `ClC(Cl)(Cl)c1ccccc1`, the call in experiment [6], in experiment [7] and in experiment [8] was inactive.
In the case of `CCOP(=S)(Oc1ccc([N+](=O)[O-])cc1)c1ccccc1` (stereo not drawn), the compound was classed as inactive in experiment [9].
On to `CCCCC(CC)COP(=O)(Oc1ccccc1)Oc1ccccc1` (stereo not drawn), for which the compound was classed as inactive in experiment [1] and in [2].
Regarding `CC(C)(C)c1ccc(O)cc1`, in [6], the AC50 was 37.2 µM (active). The compound was classed as inactive in experiment [7] and in experiment [8].
